Among the data in PubChem BioAssay (EPA / NIEHS) are outcome and AC50 values, retold here.

The target of test [1] is Cellular tumor antigen p53 (Homo sapiens) (UniProt P04637). In words: TOX21_p53_BLA_p3_ratio: Tox21 HCT-116 p53 Agonism Beta-lactamase Assay, Ratio, Phase 3 (AID 2283596). The procedure, abridged:
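Cells were seeded at 4000/well, rested 5 h at 37C, then dosed with DMSO compound solutions (217-fold dilution) for 16 h. CCF4-AM substrate was loaded for 2 h at room temperature, and the 460/530 nm emission ratio was fitted for gain of signal versus DMSO.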

Test [2] is described as follows: TOX21_p53_BLA_p4_viability: Viability Assessment in the Tox21 HCT-116 p53 Agonism Beta-lactamase Assay, Phase 4 (AID 2283597).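 Also: hits lower the luminescence signal meaning cytotoxicity.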 Put shortly:
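4000 HCT116 cells per well; 5 h attachment; compounds from DMSO, 217-fold dilution; 16 h at 37C. Then CCF4-AM, 2 h RT, followed by CellTiter-Glo, 30 min RT, luminescence. Decrease = cytotoxicity.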

For test [3], the target named is Cellular tumor antigen p53 (Homo sapiens) (UniProt P04637). As to the kind of experiment: TOX21_p53_BLA_p5_ratio: Tox21 HCT-116 p53 Agonism Beta-lactamase Assay, Ratio, Phase 5 (AID 2283599). Put shortly:
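HCT-116 p53-bla cells (4000/well) plated 5 h, dosed with compound (217-fold DMSO dilution) for 16 h at 37 C; CCF4-AM substrate 2 h at room temperature. Activity is the 460/530 nm emission ratio (405 nm excitation), fitted in gain-of-signal direction versus DMSO.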

A short description of test [4]: TOX21_p53_BLA_p5_viability: Viability Assessment in the Tox21 HCT-116 p53 Agonism Beta-lactamase Assay, Phase 5 (AID 2283600). Put shortly: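 Decreased CellTiter-Glo luminescence denotes lost viability. Exposure: 16 h at 37C, 5% CO2, with compounds from DMSO stocks diluted 217-fold in wells of 4000 cells.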
Test [5] has as its target Cellular tumor antigen p53 (Homo sapiens) (UniProt P04637). In words: TOX21_p53_BLA_p4_ratio: Tox21 HCT-116 p53 Agonism Beta-lactamase Assay, Ratio, Phase 4 (AID 2283601). Put shortly: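 HCT-116 p53 beta-lactamase reporter cells (4000/well) preincubated 5 h, then compound (217-fold dilution of DMSO stock) for 16 h at 37C. CCF4-AM substrate added 2 h at room temperature; 460/530 nm emission ratio fitted upward versus DMSO.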

Test [6] can be described thus: Tanguay_ZF_120hpf_YSE_legacy: (Legacy) Oregon State University Tanguay Lab 120 Hour Post-fertilization zebrafish Assay for Yolk Sac Edema (AID 2283634).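 As to AC50: actives raise the incidence of yolk sac edema above the DMSO baseline.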 Put shortly:
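Dechorionated Tropical 5D wild-type zebrafish embryos were exposed statically, one per well, from 6 to 120 hpf at 28C in 0.64% DMSO. Yolk sac edema was scored present/absent by brightfield at 120 hpf, and dead embryos were excluded.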

A short description of test [7]: Tanguay_ZF_120hpf_AXIS_legacy: (Legacy) Oregon State University Tanguay Lab 120 Hour Post-fertilization zebrafish Assay for Body Axis Malformation (AID 2283635).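 As to AC50: potency for an increased fraction of larvae scored with body axis malformation.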 The procedure, abridged: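 Dechorionated wild-type Tropical 5D zebrafish embryos, one per well, statically exposed from 6 hpf to 120 hpf at 28C in 0.64% DMSO final. Body axis malformation scored present/absent by brightfield microscopy at 120 hpf; dead embryos excluded.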

Test [8] in a line: Tanguay_ZF_120hpf_EYE_legacy: (Legacy) Oregon State University Tanguay Lab 120 Hour Post-fertilization zebrafish Assay for Eye Malformation (AID 2283636).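 Also: binary presence or absence of eye malformation scored by brightfield in 120 hpf larvae.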 The procedure, abridged: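 5D wild-type embryos, pronase-dechorionated at 4 hpf; static exposure 6–120 hpf, 28C, dark; DMSO 0.64% final; 5uM trimethyltin chloride positive control. Binary eye-defect scoring at 120 hpf; dead embryos not scored.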

Test [9] can be described thus: Tanguay_ZF_120hpf_SNOU_legacy: (Legacy) Oregon State University Tanguay Lab 120 Hour Post-fertilization zebrafish Assay for Snout Malformation (AID 2283637). The procedure, abridged: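 Binary brightfield scoring of snout malformation at 120 hpf. Dechorionated 5D wild-type embryos, one per well, static exposure from 6 hpf at 28C, sealed and dark; final DMSO 0.64% (vol/vol), DMSO as baseline; 5uM trimethyltin chloride positive control.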

The nature of test [10]: Tanguay_ZF_120hpf_MORT_legacy: (Legacy) Oregon State University Tanguay Lab 120 Hour Post-fertilization zebrafish Assay for Mortality (AID 2283633). Put shortly: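 Dechorionated Tropical 5D wild-type zebrafish embryos, one per well from 6 hpf, static exposure in 0.64% DMSO at 28C until 120 hpf. Mortality scored as binary by brightfield microscopy at 24 and 120 hpf.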

Several values for one entry are separate records, joined by “and”; a condition that tells them apart may be missing. Equal values may be shown once. Inconclusive results are not listed. More than one record can exist for a structure, and the calls need not agree. Activity calls are given as the source filed them. The calls were made as follows: active = hit-call score of the fitted dose curve at least 0.9, where 1 is the maximum; inconclusive = response in the unintended direction; inactive = score below 0.9.

Sequence of Cellular tumor antigen p53 (Homo sapiens) (P04637 whole entry, looked up): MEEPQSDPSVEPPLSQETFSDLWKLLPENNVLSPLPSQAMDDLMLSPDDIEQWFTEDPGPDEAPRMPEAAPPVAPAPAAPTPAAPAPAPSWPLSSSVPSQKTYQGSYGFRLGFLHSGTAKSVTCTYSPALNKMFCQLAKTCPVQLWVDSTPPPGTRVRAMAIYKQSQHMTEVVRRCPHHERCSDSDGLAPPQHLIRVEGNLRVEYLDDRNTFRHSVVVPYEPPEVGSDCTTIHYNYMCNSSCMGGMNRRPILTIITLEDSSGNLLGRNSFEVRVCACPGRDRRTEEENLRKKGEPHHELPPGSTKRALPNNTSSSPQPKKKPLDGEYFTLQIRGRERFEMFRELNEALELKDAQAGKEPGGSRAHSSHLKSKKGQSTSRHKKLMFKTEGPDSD

Turning to `[N-]=[N+]=[N-]`, the outcome in test [1], in test [2], in test [3], in test [4], in [5] and in [6] was inactive. Further, the molecule was called inactive in test [7], in test [8] and in test [9].
For orientation: AC50 means the concentration giving half of the maximal activity seen. As to `ClC1=C(Cl)C2(Cl)C3C(Cl)C(Cl)CC3C1(Cl)C2(Cl)Cl` (stereo not drawn), the AC50 in test [1] is 86.1 µM (active); in test [2] it was 64.1 µM (active); in test [3] it was 86.4 µM (active); in [4], 46.1 µM (active); in test [5] it was 63.5 µM (active). Further, the outcome in [1], in [2], in test [3], in test [4], in [5] and in test [10] was inactive. For the same molecule, the outcome in [6], in test [7] and in [8] was inactive.
As to `O=c1[nH]c2ccccc2c(=O)o1`, the outcome in test [1], in [2], in test [3], in [4] and in [5] was inactive.
As for `NNC(N)=S`, the outcome in [1], in test [2], in test [3] and in [5] was inactive.
As to `CC1(C)CN=C(NN=C(/C=C/c2ccc(C(F)(F)F)cc2)/C=C/c2ccc(C(F)(F)F)cc2)NC1`, the AC50 is 39.5 µM (active) in test [1], 44.7 µM (active) in test [3] and 46.1 µM (active) in test [4]. In addition, the molecule was called inactive in [2] and in test [5].
As for `Nc1ccc2ccccc2c1`, the outcome in test [1], in test [2], in test [3], in [4] and in test [5] was inactive. Further, the figures for the half-maximal activity concentration (AC50) in test [6], in [7] and in test [8] were 34.8 µM (active), 33.4 µM (active) and 47.7 µM (active), respectively.
With `O=S(=O)(c1ccc(O)cc1)c1ccc(O)cc1`, the outcome in [1], in [2] and in [4] was inactive.
For the molecule `ClC(Cl)(Cl)c1ccccc1`, the result in test [1], in [2], in test [3], in test [4], in [5] and in test [6] was inactive. For the same molecule, the result in test [7] and in test [8] was inactive.
For `c1ccc2c(c1)sc1ccccc12`, the result in test [1], in [2], in [3], in test [4] and in [5] was inactive.
For the molecule `O=S1(=O)OCC2C(CO1)C1(Cl)C(Cl)=C(Cl)C2(Cl)C1(Cl)Cl` (stereo not drawn), the outcome in test [1], in test [2], in test [3], in test [4] and in test [5] was inactive.
For `CC(=O)CCc1ccc2c(c1)OCO2`, the result in test [1], in test [3] and in test [4] was inactive.
On to `CCCN(CCC)c1c([N+](=O)[O-])cc(C(C)C)cc1[N+](=O)[O-]`, for which the outcome in [1], in test [2], in test [4] and in [6] was inactive.
In the case of `c1ccc2c(c1)Nc1ccccc1S2`, the result in test [1], in test [2], in [3], in test [4], in [5] and in [6] was inactive. Moreover, the molecule was classed as inactive in [7], in [8] and in test [9].
As to `C=CC(=O)OCC(CC)(COC(=O)C=C)COC(=O)C=C`, the result in test [1], in [3] and in [5] was inactive. Also, the AC50 in test [2] was 75.7 µM (active) and 97.1 µM (active); in [4], 85.1 µM (active) and 89.1 µM (active); in test [5], 69.1 µM (active).
With `CCC1(c2ccccc2)C(=O)N=C(O)NC1=O` (stereo not drawn), the result in test [1], in test [2], in [5], in [6], in test [7] and in [8] was inactive.
Regarding `CCOP(=S)(S)OCC`, the outcome in [1], in test [2], in test [4] and in test [5] was inactive.
As to `Cc1cccc(N)c1`, the outcome in [1], in [2], in test [3], in test [4], in test [5] and in [6] was inactive. The outcome in test [7] and in [8] was inactive.
For the molecule `O=P(OCC(Br)CBr)(OCC(Br)CBr)OCC(Br)CBr` (stereo not drawn), the AC50 in test [1] is 75.3 µM (active) and 86.9 µM (active); in test [3] it was 66.9 µM (active) and 74.7 µM (active); in [5] it was 75.7 µM (active) and 73.6 µM (active). Also, the call in test [2] and in test [4] was inactive.
For `Cc1ccc2c(c1N)C(=O)c1ccccc1C2=O`, the outcome in test [1], in [2], in [3], in test [4] and in test [5] was inactive.
For `CCCCc1ccc(O)cc1`, the outcome in test [1], in test [2], in test [3] and in [5] was inactive.
On to `CCOS(=O)(=O)OCC`, for which the result in test [1], in test [2], in [3], in [4], in [5] and in test [6] was inactive. The result in test [7] and in test [8] was inactive.
Consider `CC(C)(C)OOC(C)(C)C`, for which the result in test [1], in test [2], in test [3], in [4], in test [5] and in test [6] was inactive. The result in test [7] and in test [8] was inactive.
With `O=[N+]([O-])c1ccccc1`, the result in test [1], in test [2], in test [3], in test [4], in test [5] and in test [6] was inactive. Besides, the result in [7] and in [8] was inactive.
As for `c1ccc(OP(Oc2ccccc2)Oc2ccccc2)cc1`, the outcome in test [1], in [2], in [3], in [6], in test [7] and in test [8] was inactive.
Regarding `CCC(C)(C)c1ccc(O)cc1`, the outcome in test [1], in test [2], in test [3], in test [4] and in test [5] was inactive. In addition, the figures for the AC50 in [6], in [7] and in test [8] were 51.1 µM (active), 19 µM (active) and 22.3 µM (active), respectively.
As to `Nc1ccc(Cl)cc1`, the result in test [1], in test [2], in [3], in test [4], in [5] and in [7] was inactive. Moreover, the molecule was classed as inactive in [8].
On to `OCC1CO1` (stereo not drawn), for which the result in test [1], in test [2], in test [3], in test [4], in [5] and in test [6] was inactive. The result in test [7] and in test [8] was inactive.
Take `C=C(C)C(=O)OCC1CO1` (stereo not drawn): the result in [1], in test [2], in test [3], in test [4] and in test [5] was inactive.
Regarding `CO/N=C(/C(=O)OC)c1ccccc1COc1ccccc1C`, the outcome in test [1], in test [2], in test [3], in [4] and in [5] was inactive.
Turning to `CCOP(=S)(OCC)SCn1nnc2ccccc2c1=O`, the result in [1], in test [2], in [3], in [4] and in test [5] was inactive.
